HCV inhibitor: inhibitors of hepatitis C virus infection. Huh7.5.1 HCVcc-Cre infection, luciferase reporter, 44 h. Potency, µM (highest dose often 41.8 µM), for inactives: top-dose activity change, negative = inhibition, hits mostly inhibitors. actives 3.4% (n = 340,000). AID 651820; also: potency is read from the fitted curve at half-maximal effect; % is scaled to controls: 0 for no effect and ±100 for the full control effect
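Luciferase read-out (15 sec integration) after a 15 min room-temperature substrate step quantifies HCVcc-Cre infection. Cells, 1,000 per well, had compound added 4 h post-plating, then virus at ~0.5 moi, and were cultured 44 h.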
Shiga inhibitor: blocks Shiga toxin action in Vero cells; Vero cells, Shiga toxin protein synthesis inhibition reporter; inhibition, % at 38.7 µM; actives 9.2% (n = 290,000); in the data active = inhibition mostly above about 28%, no sharp cut-off; inactive = mostly below about 43%; also: 0% is about no effect
CHX counter: counter-screen hit for Shiga toxin inhibitors, cycloheximide | cell reporter, cycloheximide protein synthesis inhibition counterscreen | max response, % | actives 12% (n = 300,000) | AID 2314; in the data active = max response mostly above about 13%, no sharp cut-off; inactive = mostly below about 14%; also: read at 38.3 µM for the half of the compounds with a filed dose; 0% is about no effect
AMA1 RON2 block: inhibitors of Plasmodium falciparum AMA1-RON2 interaction. AlphaScreen AMA1-biotinylated RON2 peptide binding. Potency, µM (top dose mostly 58.2 µM), for the others: top-dose activity change, negative = inhibition, usual class: inhibitors. actives 0.2% (n = 360,000). AID 720542;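 also: potency is read from the fitted curve at half-maximal effect; 0% = vehicle wells and -100% = peptide control; nearly all actives have a fitted effect of over 45% in size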
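AMA1 (3D7) with his tag at 25 nM final met compounds first, then biotinylated RON2 peptide at 25 nM; detection used donor plus acceptor beads, 10 µg/mL apiece, read by AlphaScreen after 30 min at room temperature.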
Pf growth 48h: inhibits P. falciparum growth in the first generation, 48 h; P. falciparum luciferase growth in erythrocytes, 48 h; actives 5.9% (n = 310,000); Potency, µM (top dose mostly 28.7 µM), for inactives: at the highest dose activity change, negative = inhibition, most hits filed as inhibitors; also: potency is read from the fitted curve at half-maximal effect; % is scaled to controls: 0 for no effect and ±100 for the full control effect
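Cell-based growth assay: transgenic P. falciparum expressing firefly luciferase, cultured in red cells within RPMI 1640 containing 0.5% w/v Albumax, 24 mM bicarbonate and gentamycin. A drop in luciferase activity indicates inhibition.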
Pf growth 96h: P. falciparum growth inhibition at 96 hour, primary screen for plastid delayed-death inhibitors; Potency, µM (doses to about 28.7 µM), without a hit: at the highest dose activity change, negative = inhibition, usual class: inhibitors; P. falciparum luciferase reporter growth, 96 h; actives 6.9% (n = 320,000); AID 504834; also: potency is read from the fitted curve at half-maximal effect; % is scaled to controls: 0 for no effect and ±100 for the full control effect
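96 h incubation, 37 C, 5% CO2, of luciferase-reporter P. falciparum-infected RBCs (2% hematocrit, 0.05% parasitemia final) with test compounds; endpoint luminescence.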
Numbers without * were called inactive; i = inactive; ? = inconclusive; . = no result shown; [ ] = another dose, or the depositor's remark. Most compounds without a hit are left out; they make up all but 21% or so of the library. Unless noted, calls follow the shape of the dose curve; as a rule, active = well fitted curve in the direction sought with a large enough effect; inconclusive = small, poorly fitted or top-dose-only effect, or another doubt; inactive = no such curve, though single readings can be large; an effect the other way counts as inactive or inconclusive.

SMILES	HCV inhibitor	Shiga inhibitor	CHX counter	AMA1 RON2 block	Pf growth 48h	Pf growth 96h
COc1ccccc1N1CCN(C(=O)CSc2nc3ccccc3c(=O)n2CC2CCCO2)CC1 (stereo not given)	12.4%	-15.4	-5.4	35.5%	?	.
N#Cc1ccc(C23CC4(C2)[C@H](CN(Cc2cccnc2)[C@@H]4c2ccccc2)C3c2ccccc2)cc1 (stereo not given in full)	?	7.4	-3.4	-3.1%	4.15µM*	3.7µM*
C[C@@](O)(/C=C/[C@H]1CC=CC(=O)O1)[C@@H](C[C@@H](O)\C=C/C=C\C=C\CO)OP(=O)(O)O	.	i	11.8	.	.	.
COc1ccc(/C=C/C(=O)NC(=S)Nc2ccccc2)cc1OC	-15.6%	18.1	5.1	21.8%	15.3%	15.6%
Cc1nn(-c2cccc(C(F)(F)F)c2)c(=O)c2ccccc12	-13.6%	.	15.6*	5.4%	22.7%	2.0%
CCN(CC)CCCN(C(=O)c1ccco1)c1nc(-c2ccc(Cl)cc2)cs1	11.2µM*	-11.7	-4.0	-8.2%	1.47µM*	?
COc1cccc(-c2cccc3c2NC(=O)C3(C)Cc2cccc(F)c2)c1 (stereo not given)	.	.	.	0.0%	.	.
Cc1ccc(C(=O)NC(=S)Nc2cccc3c(C)cc(C)nc23)cc1	-11.3%	18.5	11.5	52.1%	?	11.7µM*
CC(Oc1ccc2ccccc2c1)C(=O)NNC(=O)Nc1ccccc1F (stereo not given)	-0.4%	20.0	6.7	100.1%	35.6%	-20.7%
CSc1nc(-c2ccccc2)[nH]c(=S)c1C(C)=O	5.6%	-14.1	-2.7	91.5%	.	9.28µM*
O=C(c1ccccc1)c1c(-c2ccccc2)[nH]n(-c2ccccc2)c(=O)c1=O	5.6%	.	.	8.2%	.	.
Cc1cc(C(=O)CSc2nnc(Nc3ccccc3F)s2)c(C)n1CC1CCCO1 (stereo not given)	6.31µM*	-3.5	11.2	-24.8%	.	-0.1%
CCOc1ccc2cc(C#N)c(SCC(=O)N3CCOCC3)nc2c1	?	101.0*	30.0*	-3.9%	66.6%	-8.7%
CC1=NN(C(=O)c2ccc(C)cc2)C(O)(C(F)(F)OC(F)(F)F)C1 (stereo not given)	-13.3%	71.8*	31.2*	92.9%	?	?
COc1ccc(OCc2cc(C(=O)O)c(C)o2)cc1	.	26.4	33.0*	.	122.7%	96.5%
COCc1cc(C)n(CC(=O)Nc2ccc3c(c2)OCO3)c(=O)c1C#N	12.5%	10.1	3.3	1.7%	19.7%	32.4%
CC1CC(O)(Cc2ccccc2)C(C)CN1C (stereo not given)	-4.6%	-17.5	-2.3	-0.1%	23.4%	-16.4%
N#Cc1nc(COc2ccccc2)oc1NCCCn1ccnc1	4.3%	32.6*	27.3*	-23.3%	?	?
CC(C)C1O/C(=N/C(=O)Nc2ccc(Cl)c(Cl)c2)NC1=O (stereo not given)	?	17.0	12.8	2.0%	11.7µM*	?
O=C(c1ccco1)c1coc2c1cc(O)c1ccccc12	-13.3%	99.6*	31.6*	-0.4%	?	?
S=C(NCc1ccccc1)NCc1ccc2c(c1)OCO2	6.6%	-5.8	-1.0	-2.6%	17.0%	25.3%
O=C(CN1C(=O)COc2ccccc2C1=O)c1ccc2c(c1)OCCO2	2.7%	29.1	27.6*	-0.2%	31.7%	59.1%
COCCn1c(C)cc(C(=O)CSc2cc(C)c3ccc(OC)cc3n2)c1C	?	33.6	18.2*	-7.0%[11.6 µM]	-12.7%	?
Oc1ccccc1-c1nnc(COc2ccc(Cl)cc2Cl)o1	12.0%	74.0*	44.8*	55.2%	32.9%	20.3%
O=C1CCc2cc(Br)ccc2O1	37.9%	.	.	-1.8%	.	.
COc1ccccc1CCNC(=O)CSc1nc(=O)[nH]c2c1CCC2	11.0%	.	.	19.6%	?	4.2%
COc1ccc(NC(=O)COC(=O)C2CC2)cc1S(=O)(=O)N1CCCCC1	-28.5%	.	.	4.1%	13.1µM*	?

Screening results deposited in PubChem by National Center for Advancing Translational Sciences (NCATS).
